# Compound activity from PubChem BioAssay.
# OTUD3 inh – inhibitors of human OTUD3 deubiquitinase. purified OTUD3, Ub-rhodamine fluorescence, 2 h. inhibition, % at 25 µM. 47,000 tested, 0.7% active. AID 1645858, 2021
# USP17 inh – inhibitors of human USP17 deubiquitinase | purified USP17, Ub-rhodamine cleavage fluorescence, 3 h | Ubiquitin carboxyl-terminal hydrolase 17-like protein 5 (Homo sapiens), A8MUK1 | inhibition, % at 50 µM | AID 1645855, 2021 | 47,000 tested, 6.5% active
# USP28 block – inhibitors of human USP28 deubiquitinase. 47,000 tested, 3% active. Ubiquitin carboxyl-terminal hydrolase 28 (Homo sapiens), Q96RU2. inhibition, % at 25 µM. purified USP28, Ub-rhodamine cleavage fluorescence, 30 min
# USP30 inh – inhibitors of human USP30 deubiquitinase; Ubiquitin carboxyl-terminal hydrolase 30 (Homo sapiens), Q70CQ3; purified USP30, Ub-rhodamine cleavage fluorescence; inhibition, % at 25 µM; 47,000 tested, 5.3% active; AID 1645860, 2021
# Active calls of the source: *; i = inactive; · = no result given. Compounds with a hit are over-represented: about 11% of the library has one in this group of screens. Rule as the data show it: active = inhibition above about 30%; inactive = the rest.
SMILES,OTUD3 inh,USP17 inh,USP28 block,USP30 inh
CCOC(=O)c1[nH]c2ccccc2c1-n1cccc1,-9,-29,13,-20
CCCCOc1ccc(C(=O)Nc2c3c(nn2-c2ccccc2C)CSC3)cc1,19,46*,19,25
COc1ccc(CCNC(=O)c2cnc3sc4c(n3c2=O)CCCC4)cc1OC,-6,-20,40*,0
COc1cccc(CC(=O)Nc2cnc(-c3ccc(Cl)cc3)nc2)c1,0,37*,9,2
c1ccc(Cn2nnnc2CN2CCN(c3nc4ccccc4s3)CC2)cc1,4,2,11,1
C#CCNC(=O)CC[C@H]1CNC(=O)[C@@H]2[C@@H](CCN2C2CCCCC2)N1C,16,-42,30,32*
Cn1c(CN2CCOCC2)nnc1SCc1ccc(Cl)cc1,14,20,15,32*
Cc1ccc(-n2nnnc2CNC(=O)Nc2ccccc2)cc1,5,-3,-1,1
CCc1nc(-c2ccc(C)c(S(=O)(=O)NCc3ccccc3OC)c2)no1,-8,-5,-9,-24
Cc1sc2nc(CN3CCCC3)nc(NCCc3ccc(S(N)(=O)=O)cc3)c2c1C,-119,-59,-165,i
O=C(CCc1ccc2[nH]ccc2c1)NCc1ccc(F)cc1,-21,-21,-23,-55
Fc1ccc(-c2nc(C3CC3)ncc2-c2nnnn2-c2ccccc2)cc1F,18,15,17,30*
CCN1CCN(c2cc(C)c3cc(NC(=O)C4CC4)ccc3n2)CC1,-7,-13,-11,-8
CCn1c(COc2ccc3c(c2)OCO3)nnc1SCc1ccc([N+](=O)[O-])cc1,8,-1,16,16
Cc1cccc(CNS(=O)(=O)c2cc3n(c2)CCCNC3=O)c1,-2,-39,-7,-22
CCc1nnc(NC(=O)CN2C(=O)CCc3ccccc32)s1,9,-5,0,0
CCC(=O)c1ccc(OCC(=O)Nc2ccc(C#N)cc2)cc1,9,47*,4,-11
O=C(CSc1nnc(-c2c[nH]c3ccccc23)n1-c1ccc(F)cc1)NCC1CCCO1 (stereo not drawn),-1,-12,-4,7
O=C(NC1CCCCC1)C(c1ccc(F)cc1)N(C(=O)CN1C(=O)c2ccccc2S1(=O)=O)c1ccccc1 (stereo not drawn),8,20,11,31*
CCc1ccc(NC(=O)C2CCN(c3nc4nc[nH]c(=O)c4s3)CC2)cc1,16,14,-3,34*
O=C(CSc1cn(Cc2ccccc2)c2ccccc12)Nc1ccc2c(c1)OCCO2,21,·,60*,48*
Cc1nc(N2CCC(C)CC2)ncc1-c1cc(=O)[nH]c(Nc2nc3ccccc3o2)n1,12,34*,14,41*
Cc1cc(NC(=O)C2CCC3(CC2)CNC(=O)c2cc(Cl)ccc2O3)nn1C (stereo not drawn),6,12,18,18
O=C(CCc1nnc2ccc(N3CCCC3)nn12)NC1CCCC1,11,12,14,16
CCOc1ccccc1C(=O)Nc1cc(N2CCCS2(=O)=O)ccc1C,15,14,32*,29
SMILES,OTUD3 inh,USP17 inh,USP28 block,USP30 inh
COc1cc(NC(=O)c2ccc3c(c2)OCO3)ccc1-c1cc2ccccc2oc1=O,55*,47*,43*,-19
O=C1[C@@H]2Cc3ccccc3CN2C(=O)N1c1cccc2ccccc12,10,9,13,33*
CCOC(=O)c1ccc(N2C(=O)CSCC2=O)cc1,-5,-6,-8,-8
Cc1nc(-c2noc3ccc(C(=O)NCCc4cccnc4)cc23)co1,-3,-3,-6,3
Cc1cc(C(=O)N2C[C@H](OCC3CC3)[C@H]3COC[C@H]32)no1,5,0,4,-8
CCCCNC(=O)CSc1nnc(-c2cc3ccccc3n2C)o1,31*,56*,23,72*
COc1ccccc1-c1noc(C2CCCN2C(=O)Nc2cccc(C)c2C)n1 (stereo not drawn),20,23,8,49*
